Luciferase inh: inhibitors of firefly (Photinus pyralis) luciferase; P08659; purified P. pyralis luciferase, luminescence, biochemical; Potency, µM (top dose mostly 115 µM), most hits filed as inhibitors; 76,000 tested, 2.5% active; AID 1347043; note: nearly all actives have a fitted effect of over 65% in size
Target sequence (P08659 whole entry, looked up): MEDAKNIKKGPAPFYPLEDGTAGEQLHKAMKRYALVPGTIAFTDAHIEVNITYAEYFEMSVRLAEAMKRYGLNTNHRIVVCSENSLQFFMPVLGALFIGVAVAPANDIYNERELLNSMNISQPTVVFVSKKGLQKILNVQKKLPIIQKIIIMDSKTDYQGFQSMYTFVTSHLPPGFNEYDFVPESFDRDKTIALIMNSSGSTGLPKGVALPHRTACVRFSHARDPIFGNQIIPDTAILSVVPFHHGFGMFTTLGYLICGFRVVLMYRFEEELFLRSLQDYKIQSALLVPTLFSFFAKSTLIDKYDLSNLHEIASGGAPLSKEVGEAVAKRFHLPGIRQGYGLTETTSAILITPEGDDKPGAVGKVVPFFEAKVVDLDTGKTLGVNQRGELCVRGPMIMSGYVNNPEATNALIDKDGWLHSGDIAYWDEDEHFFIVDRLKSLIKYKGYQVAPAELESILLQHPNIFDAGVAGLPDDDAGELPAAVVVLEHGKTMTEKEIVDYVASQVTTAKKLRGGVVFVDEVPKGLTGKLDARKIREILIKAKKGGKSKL
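Purified 10nM P. pyralis luciferase with 10uM D-luciferin and 10uM ATP in 50mM Tris acetate pH 7.5, 10mM Mg acetate, 0.01% Tween-20, 0.05% BSA. qHTS titration; luminescence read by CCD imager.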
3T3 cytotox: NIH 3T3 cell cytotoxicity | NIH 3T3 viability, CellTiter-Glo ATP luminescence, 48-72 h | Potency, µM (doses to about 96.7 µM), without a hit: at the top dose activity change, negative = cytotoxicity, actives largely listed as inhibitors | 94,000 tested, 4.3% active | AID 1345082; note: nearly all actives have a fitted effect of over 55% in size
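Cytotoxicity was measured by CellTiter-Glo ATP luminescence after 48 or 72 h compound exposure at 37 °C. Mouse NIH 3T3 fibroblasts were seeded at 400 cells/well and dosed by 23 nL pin transfer.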
HEK293 tox: cytotoxic compounds in HEK 293 cells; Potency, µM (top dose mostly 115 µM), for the others: at the highest dose activity change, negative = cytotoxicity, most hits filed as inhibitors; 94,000 tested, 6.6% active; HEK 293 viability, ATP luminescence (CellTiter-Glo), 48-72 h; AID 1345083; note: nearly all actives have a fitted effect of over 60% in size
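Read-out: CellTiter-Glo ATP luminescence. Cells: HEK 293, 250 cells/well. Exposure: 48 or 72 hr, 37 degree Celsius.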
NPR1 antag: blocks ANP-stimulated signaling of human Npr1 receptor; P16066; Potency, µM (highest dose often 46.3 µM), inactives show at the top dose activity change, negative = inhibition, hits mostly inhibitors; HEK293 hNpr1 GloSensor cGMP, ANP-stimulated luminescence; 76,000 tested, 1.6% active; AID 1347048; calls by dose curve; note: nearly all actives have a fitted effect of over 60% in size
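HEK293 cells stably expressing human Npr1 and cGMP GloSensor pGS-40F, loaded 2 h with 2% GloSensor reagent, given compound 30 min at room temperature. Luminescence read before and 20 min after 0.1 nM hNppA.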
GPT2 inhibitor: blocks human glutamate pyruvate transaminase 2; Q8TD30; Recombinant GPT2, coupled pyruvate oxidase/HRP Amplex Red fluorescence; Potency, µM (top dose mostly 57.7 µM), for the others: at the top dose activity change, negative = inhibition, hits mostly inhibitors; 100,000 tested, 0.25% active; AID 1671188; note: nearly all actives have a fitted effect of over 60% in size
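Inhibition is scored from Amplex Red fluorescence generated when pyruvate oxidase and HRP act on pyruvate released by GPT2. Reactions contain 10ng/uL enzyme, 250uM a-KG and 2mM L-alanine and run 30 min at room temperature.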
* = called active by the depositor; i = inactive; ? = inconclusive; . = no result given; [ ] = another dose, or the depositor's remark. Only some compounds are listed: those with a hit (about 10% of all), similar ones and a draw of the others. Unless noted, calls come from the whole dose curve; as a rule, active = well fitted curve in the direction sought with a large enough effect; inconclusive = small, poorly fitted or top-dose-only effect, or another doubt; inactive = no such curve, though single readings can be large; an effect the other way counts as inactive or inconclusive. % is set by controls: 0 for no effect and ±100 for the full control effect; potency is the fitted concentration of half-maximal effect.

SMILES	Luciferase inh	3T3 cytotox	HEK293 tox	NPR1 antag	GPT2 inhibitor
COc1ccc(C)cc1NC(=O)c1cnc(-c2ccc(F)cc2)nc1-c1ccncc1	i	-37%	-34%	?	i
CCOC(=O)C1CCCN(C(=O)c2ccc3nc(-c4cccnc4)oc3c2)C1 (centres undefined)	.	?	?	.	-4%
COc1ccc(Nc2cnc3ccc(-c4ccc(OC)c(OC)c4)nn23)cn1	?	32µM*	63µM*	1%[70.6 µM]	?
Cc1nn2c(c1-c1ccccc1OCc1ccccc1)N(C(=O)c1ccn(C)n1)CCC2	i	?	-18%[172 µM]	0%[70.6 µM]	4%[88.5 µM]
CO[C@H]1COCCN(C(=O)c2cccnc2)C1	i	-13%[230 µM]	-3%[230 µM]	5%[70.6 µM]	2%[88.5 µM]
COc1cccc(-c2ccnc(-c3nnc(C)n3C3CCCCC3)c2)c1	i	89µM*	71µM*	0%[70.6 µM]	i
COc1cccc(C(=O)Nc2cccc(-c3nnc4n3CCCC4)c2)c1OC	i	?	-12%	-15%	i
Cc1ccc(CNC(=O)C2(CCO)CC23CCOCC3)o1 (centres undefined)	i	-1%	i	-3%	i
CCOCC1(C)COc2ccc(C(=O)Nc3cccnc3)cc2N1 (centres undefined)	i	-14%[138 µM]	?	6%[70.6 µM]	1%[88.5 µM]
COc1cccc(N2C(=O)NC(=NC3CCCC3)C23CCN(Cc2ccccc2)C3)c1 (centres undefined)	.	?	89µM*	.	5%
CN(CC(=O)N1CCC(CCOc2ccc(F)cc2)C1)S(=O)(=O)c1ccc2c(c1)oc(=O)n2C (centres undefined)	i	?	35µM*	?	i
CCC(=O)N1CCc2c(C(=O)NCc3cc(OC)ccc3OC)cccc21	i	-18%	?	-3%	-20%
COc1ccc(OCC2CC3(CCCCC3)CN2C(=O)Cc2cccc(F)c2)cc1 (centres undefined)	.	40µM*	40µM*	.	-4%
O=C(c1ccc2cccc(F)c2n1)N1CCN(C(=O)C2CCCCC2)CC1	i	0%	2%	-3%	i
O=C(O)CN1CCCc2nc(-c3ccccc3)ncc2C1=O	i	i	i	5%	i
O=C(NCCN1CCOCC1)c1ccc(-c2ccc(N3CCCCC3)nc2)cc1	32µM*	?	?	-11%	i
Oc1ccccc1CN1CCNc2cnc(-c3ccccc3)cc2C1	i	?	63µM*	?	i
COCCNC(=O)C1(C)CCCc2cnc(Nc3ccccc3)nc21 (centres undefined)	i	?	?	-2%[70.6 µM]	-15%[88.5 µM]
Cc1ccc(C(=O)N2CCN(c3cc(-c4cccs4)[nH]n3)CC2)cc1	i	13µM*	?	-1%	0%
O=C(NCc1cccs1)c1ccc2nnc(Cc3ccc(Cl)cc3)n2c1	.	?	45µM*	.	-6%
N[C@H]1CO[C@H]2[C@@H]1OC[C@@H]2n1cc(-c2ccccn2)nn1	i	?	126µM*	-4%[70.6 µM]	?
O=C(NCc1ccc(F)cc1)c1cc(-c2cccc(C(F)(F)F)c2)c2cccn2n1	.	?	25µM*	.	-13%
Cn1ccc2c(C(=O)NCC3CCC(=O)N3)nc(-c3ccccc3)cc21 (centres undefined)	i	50µM*	-24%[172 µM]	-2%[70.6 µM]	4%[88.5 µM]
COc1ccc(OC)c(NC(=O)c2ccc3c(c2)N(S(=O)(=O)c2ccccc2)CC3)c1	?	?	?	-7%	?
O=C(c1ccccc1)N1CCC2(C1)C(=O)N(Cc1ccccc1)c1ccccc12 (centres undefined)	i	?	?	-27%	i
SMILES	Luciferase inh	3T3 cytotox	HEK293 tox	NPR1 antag	GPT2 inhibitor
Cn1ncc2c(C(=O)NCc3ccc(Cl)cc3)cc(-c3ccc(C(F)(F)F)cc3)nc21	.	-22%	?	.	.
CCCC1CN(Cc2cccc(F)c2)C(=O)c2ccc(C)nc2O1 (centres undefined)	.	?	50µM*	.	.
O=C1COc2ccc(-c3ccccc3)nc2CN1Cc1ccccc1	i	?	112µM*	-16%[70.6 µM]	i
NC(=O)Cc1c[nH]c2ncc(-c3cccc(N4CCOCC4)c3)cc12	i	100µM*	-8%[172 µM]	2%[70.6 µM]	?
COc1ccccc1-c1[nH]nc2ncc(-c3cccc(O)c3)nc12	i	?	40µM*	-5%[70.6 µM]	i
COc1ccc(-c2cc(-c3cccc(CO)c3)cn3cncc23)cn1	i	40µM*	?	-2%[70.6 µM]	-6%[88.5 µM]
O=C(Nc1cccc(C(F)(F)F)c1)O[C@@H]1CO[C@H]2[C@@H]1OC[C@@H]2NS(=O)(=O)c1cccs1	i	?	?	-7%	-7%
Cc1c(-c2ccccc2)[nH]c2c(CNC(=O)CCn3cnnn3)cc(Cl)cc12	?	?	?	2%	-6%
CN1CCN(c2ccc3ncc(Nc4ccc(F)cc4)n3n2)CC1	i	100µM*	112µM*	1%[70.6 µM]	?
Cn1ncc2c(C(=O)NCCc3ccc(Cl)cc3)cc(-c3ccc(Cl)cc3)nc21	.	?	-18%	.	-13%
COc1ccc(CN2CC(CN[S+](=O)([O-])c3ccccc3)C3(C2)CN(c2ccccc2)C3)cc1O (centres undefined)	i	22µM*	?	-11%	i
O=C(c1ccccc1Cl)N1CCN(c2nccc(Nc3ccccc3Cl)n2)CC1	.	?	45µM*	.	4%
CCOc1ccc2c(n1)CCN(C(=O)c1ccc(C(C)C)cc1)C2	32µM*	?	?	-3%	i
COCC(=O)N[C@H]1C[C@H]2C(=O)NC[C@@H](CCC(=O)NCc3cccnc3)N2C1	i	-6%[174 µM]	-21%[172 µM]	2%[70.6 µM]	-9%[88.5 µM]
COc1ccc(OC)c(NC(=O)N2c3ccccc3CC2c2nc(C3CC3)no2)c1 (centres undefined)	i	?	?	-1%	3%
O=C(c1ccco1)N1CCCC(CCc2cccc(F)c2)C1 (centres undefined)	i	?	79µM*	6%	-9%
CN(C(=O)Cn1cccc1-c1nc(-c2ccc3c(c2)OCO3)no1)c1ccccc1	i	-29%	?	-20%	-24%
CC(C)CN1C(=O)c2cccn2CC1C(=O)NCCN1CCOCC1 (centres undefined)	i	3%	1%	4%	-4%
COc1ccc(-c2nc(CN3CCC(F)(F)CC3)c(C)o2)c(OC)c1C	i	?	?	2%	2%
CCN1c2cc(C(=O)Nc3ccc(C(N)=O)cc3)ccc2C(=O)N2CCCCC21 (centres undefined)	i	32µM*	?	19%	-2%
COc1cccc(CNC(=O)c2ccc(Cn3ccn4nc5c(c4c3=O)CCCC5)cc2)c1	i	-24%	?	0%	i
